Tau fluor counter = counter-screen for tau fibril formation inhibitors; 280,000 tested, 0.93% active; Potency, µM (titrated, usually from 57.7 µM), for the others: at the top dose activity change, negative = decrease; AID 1463; tau K18 P301L Alexa594 fluorescence, heparin fibrillization; note: potency is the fitted concentration of half-maximal effect; nearly all actives have a fitted effect of over 55% in size
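Human tau K18 P301L (15 uM unlabeled, 0.24 uM Alexa 594-labeled) in 100 mM sodium acetate pH 7 with 20 uM heparin, 6 hr at 37 C. ThT 30 uM added, 1 hr ambient; Alexa 594 FP and total fluorescence read at 555/632 nm.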
USP1-UAF1 inh = USP1/UAF1 (human) deubiquitinase inhibition; O94782; recombinant USP1/UAF1, Ub-Rhodamine cleavage fluorescence; Potency, µM (titrated, usually from 57.1 µM), without a hit: top-dose activity change, negative = inhibition, most hits filed as inhibitors; 390,000 tested, 0.23% active; note: potency is the fitted concentration of half-maximal effect; nearly all actives have a fitted effect of over 60% in size
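1 nM enzyme complex + cpd, 15 min RT; start with Ub-Rho 150nM final; kinetic fluorescence ex 480/em 540, 6 reads q60 s. Buffer 50mM HEPES pH 7.8, 0.5mM EDTA, 0.1 mg/ml BSA, 1mM TCEP, 0.01% Tween-20.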
Tau fibril FP = blocks human tau fibril formation measured by polarization; 280,000 tested, 0.39% active; K18 P301L tau heparin fibrillization, Alexa594 FP, 6 h; Potency, µM (highest dose often 57.7 µM), for the others: top-dose activity, negative = inhibition, hits mostly inhibitors; P10636; note: potency is the fitted concentration of half-maximal effect; nearly all actives have a fitted effect of over 55% in size
Target sequence (P10636 561-689 P618L limits assumed): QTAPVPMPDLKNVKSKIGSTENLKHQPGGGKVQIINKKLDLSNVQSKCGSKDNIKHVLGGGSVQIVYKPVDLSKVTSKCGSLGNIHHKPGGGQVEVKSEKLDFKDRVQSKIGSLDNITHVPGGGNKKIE
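Quantitative HTS format: compounds meet 15 uM recombinant K18 P301L tau and Alexa 594-tau tracer in 100 mM sodium acetate pH 7; 20 uM heparin triggers fibrillization at 37 C over 6 hr; FP gives the signal.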
Tau fibril ThT = tau fibrillization inhibition (ThT binding) | P10636 | recombinant tau K18 P301L (four-repeat tau fragment), heparin-induced fibrillization, ThT fluorescence | Potency, µM (titrated, usually from 57.4 µM), for the others: top-dose activity, negative = inhibition, usual class: inhibitors | 270,000 tested, 2.1% active | AID 1460; note: potency is the fitted concentration of half-maximal effect; nearly all actives have a fitted effect of over 55% in size
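Tau K18 P301L fragment (15 uM unlabeled plus 0.24 uM Alexa 594-labeled) in 100 mM sodium acetate pH 7 with compound, fibrillization induced by 20 uM heparin for 6 hr at 37 C. Thioflavin T (30 uM) added, fluorescence read after 1 hr (ex 450, em 510 nm).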
FBPA coupling cs = coupling enzyme interference in Giardia aldolase counter-screen | coupling enzyme system counterscreen, AmpLite Red fluorescence | activity change, negative = inhibition, % at 58.2 µM, hits read low | 290,000 tested, 0.67% active | AID 2472; in the data active = activity change below about -30%
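Activity here indicates interference with the coupling reaction, not aldolase inhibition. Compounds at 57.5 uM final met coupling enzymes for 10 min at RT; substrate and AmpLite Red detection followed, with a 525/598 nm fluorescence read after 20 min.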
Active calls of the source: *; u = inconclusive; x = no result given; [ ] = another dose, or the depositor's remark. The list is not random: actives were taken first. Their share in the collection is about 2.3%. Unless noted, calls come from the whole dose curve; as a rule, active = well fitted curve in the direction sought with a large enough effect; inconclusive = small, poorly fitted or top-dose-only effect, or another doubt; inactive = no such curve, though single readings can be large; an effect the other way counts as inactive or inconclusive. % is set by controls: 0 for no effect and ±100 for the full control effect.

SMILES	Tau fluor counter	USP1-UAF1 inh	Tau fibril FP	Tau fibril ThT	FBPA coupling cs
COc1ccc2[nH]cc(/C=C/c3cc[n+](C)cc3)c2c1	x	u	x	x	-13.6
O=Cc1c(-c2ccccc2)nc2ccccn12	-3.5%	-16.3%	0.4%	1.3%	0.1
CCN(CC)c1cc(C)c2cc(NC(=O)/C=C/c3ccccc3Cl)ccc2n1	7.94µM*[quencher]	u	9.1%	3.55µM*	x
Cc1ccc(-n2c(SCC(=O)N3CCc4ccccc43)nc3c([nH]c4ccccc43)c2=O)cc1	0.8%	-18.2%	-2.9%	5.2%	x
CCC(C)(C)NC(=O)C(C(C)C)N(CC1CCCO1)C(=O)CNS(=O)(=O)c1ccccc1 (stereo not drawn)	x	-5.4%	x	x	-2.1
Cn1cccc1C(=O)N1CCC2(CCN(C(=O)Nc3ccccc3)CC2)CC1	x	x	x	x	3.8
COc1ccc(CCn2c(NN)nc3c2c(=O)[nH]c(=O)n3C)cc1	u	-23.3%	u	x	-23.6
COC(=O)C1C2C=CC3(CN(CC4CCCO4)C(=O)C13)O2 (stereo not drawn)	2.5%	-12.8%	5.8%	1.4%	-79.5*
CCNC(=O)c1c(N)sc2c1CCCCC2	-18.8%	x	u	31.6µM*	-9.0
CCOC(=O)Cc1c(C)c2ccc(N(CC)CC)cc2oc1=O	-28.6%	-23.9%	u	14.1µM*	-0.2
Cc1ccc(C=C2C(=O)c3ccccc3C2=O)s1	1.5%	-6.1%	11.9%	14.1µM*	5.6
COc1cccc(CNC(=O)Cn2c(SCC(=O)Nc3ccc(C)c(C)c3)nc3ccccc32)c1	-18.3%	-22.3%	-3.9%	13.2%	x
O=S(=O)(c1ccccc1)c1nnn2c1nc(NC1CCCCCC1)c1sccc12	3.9%	-6.4%	-16.7%	13.6%	x
N#Cc1ccccc1Sc1ccccc1N	-3.3%	-4.6%	4.6%	8.2%	-3.9
COc1cccc(Cn2c(=O)n(-c3cc(C)cc(C)c3)c(=O)c3oc4ccccc4c32)c1	-0.9%	18.8%	-3.9%	0.7%	x
CCN(CC)c1ccc(N)cc1S(=O)(=O)Nc1ccccc1OC	-22.7%	-10.6%	u	25.1µM*	-5.2
CCOc1ccc(NC(=O)c2cc(S(=O)(=O)N3CCN(c4ccccc4F)CC3)ccc2F)cc1	-23.2%	u	-14.9%	3.4%	x
O=C(CCn1nnnc1CN1CCOCC1)N1CCC(c2ccccc2F)C1 (stereo not drawn)	x	-13.7%	x	x	5.0
O=C(NCC(c1cccnc1)N1CCc2ccccc2C1)C(=O)Nc1ccccc1 (stereo not drawn)	-25.6%	-13.0%	9.6%	1.58µM*	x
CC(C)(CSc1ncccn1)NS(=O)(=O)c1ccccc1	-6.5%	-16.3%	12.7%	2.5%	1.3
COc1ccc2nc(N)sc2c1	0.3%	-9.9%	-2.1%	-8.7%	0.1
O=C(CCl)Nc1ccc(N=Nc2ccccc2)cc1	u	-23.7%	-14.9%	5.01µM*	-2.1
COc1ccc(OC)c(/C=C/C(=O)N2C(=O)c3cccc(N)c3C2=O)c1	-18.0%	-19.2%	u	14.1µM*	1.0
CCCCCCc1cc2cc(-c3nnc(-c4ccccc4O)o3)c(=O)oc2cc1O	-12.3%	8.91µM*	6.6%	u	1.8
Cn1c(SCC(N)=O)nc2c([nH]c3ccccc32)c1=O	-4.2%	-13.4%	-8.1%	1.4%	x
SMILES	Tau fluor counter	USP1-UAF1 inh	Tau fibril FP	Tau fibril ThT	FBPA coupling cs
O=C(/C=C/c1ccc2c(c1)OCO2)Nc1c(C(=O)O)[nH]c2ccccc12	-29.2%	-8.7%	10.3%	12.6µM*	1.2
COc1ccc(Nc2nc(-c3cccc([N+](=O)[O-])c3)nc3ccccc23)cc1	3.55µM*[quencher]	-1.8%	u	u	-2.7
CC(C)(C)c1ccc(OCCSc2nc(-c3cccs3)nc3cc(=O)[nH]n23)cc1	-11.5%	-15.7%	-4.3%	-2.0%	x
Cc1ccc(S(=O)(=O)N2CCN=C2SCc2ccccc2)cc1	-28.3%	-20.4%	-3.0%	-12.5%	-35.1*
CN(C)c1ccc(-c2nc(Nc3ccncc3)c3ccccc3n2)cc1	7.08µM*[quencher]	x	u	7.08µM*	0.1
CC(C)C1Nc2c(O)cc(Cl)c([N+](=O)[O-])c2C2C=CCC21 (stereo not drawn)	u	-14.9%	1.8%	11.2µM*	3.1
C[C@H](NC(=O)c1[nH]cnc1C(=O)Nc1ccc(CNC(=O)OC(C)(C)C)cc1)C(=O)OCc1ccccc1	u	-20.8%	u	12.4%	-2.2
O=[N+]([O-])c1cccc(N/N=C/c2cccc3ccccc23)c1	8.91µM*[quencher]	-10.7%	-2.1%	u	-5.6
Cc1ccc(NC(=O)CN2C(=O)N/C(=C/c3ccccc3OCc3cccc(C(=O)O)c3)C2=O)cc1	x	u	x	x	12.1
Cc1ccc(NCC(O)C(O)C(O)CO)c(N=Nc2ccccc2)c1C (stereo not drawn)	12.6µM*[quencher]	-18.9%	9.7%	2.51µM*	-3.9
O=S(=O)(Nc1cc(F)ccc1F)c1ccc2[nH]c3c(c2c1)CCCC3	11.2µM*[quencher]	7.1%	10.8%	-3.8%	x
O=C(CCCOc1ccc(Cl)cc1Cl)N/N=C/c1ccccc1	2.5%	-12.0%	-0.4%	6.1%	-47.5*
O/N=C1\CCCc2oc3c(c21)CCCC3	0.8%	-4.6%	-3.8%	-1.5%	-30.9*
N#CC1=C2SCC(O)(c3ccccc3)N2C(=O)CC1c1cccs1 (stereo not drawn)	-10.5%	-9.7%	0.9%	2.5%	-6.8
N#C/C(=C/c1ccc(Br)o1)C(N)=S	28.2µM*[quencher]	x	-20.7%	17.8µM*	0.5
Cc1ccccc1C(=O)Nc1ccc(-c2nc3ccc(C(=O)c4ccccc4)cc3[nH]2)cc1	u	-3.0%	28.2µM*	-4.5%	-1.5
O=C(CN1C(=O)C(c2ccccc2)Oc2cccnc21)NCc1ccccc1F (stereo not drawn)	x	-26.8%	x	x	-0.5
COc1cc2c(cc1OC)C(c1ccc(-c3cc(Cl)ccc3Cl)o1)=NCC2	-4.8%	u	5.2%	u	-8.8
